The results in this text go back to PubChem BioAssay (NCI).

Assay [1] in a line: NCI Yeast Anticancer Drug Screen. Data for the rad50 strain (AID 155).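 Also: 0% = growth of vehicle-only cultures of the same strain.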 Particulars: S. cerevisiae rad50 strain growth inhibition, stronger effect = higher value. In outline: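 Vehicle-treated cultures provide the reference for the growth inhibition reported for compound-exposed, repair-deficient yeast.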
Assay [2] can be described thus: NCI Yeast Anticancer Drug Screen. Data for the mec2-1 strain (AID 157). Particulars: S. cerevisiae mec2-1 strain, stronger effect = higher value. In outline:
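mec2-1 yeast strain, carrying an alteration in DNA damage repair or cell cycle control, was exposed to compounds; growth inhibition was measured relative to vehicle-treated controls.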

Assay [3] can be described thus: NCI Yeast Anticancer Drug Screen. Data for the sgs1 mgt1 strain (AID 161).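 Also: 0% = growth of cultures given vehicle only.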 Particulars: S. cerevisiae sgs1 mgt1 strain, stronger effect = higher value. In outline:
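This yeast growth screen uses a strain with defined DNA-repair lesions; compound-treated growth is compared with vehicle-treated growth.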

Assay [4] can be described thus: NCI Yeast Anticancer Drug Screen. Data for the cln2 rad14 strain (AID 165).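 Also: 0% = growth equal to vehicle treated cultures.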 The note with it: S. cerevisiae cln2 rad14 strain, stronger effect = higher value. The essentials:
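Yeast carrying cln2 and rad14 alterations (cell cycle control and DNA damage repair) were exposed to compounds. Growth inhibition was measured against vehicle-treated controls.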

The nature of assay [5]: NCI Yeast Anticancer Drug Screen. Data for the mlh1 rad18 strain (AID 175). The note with it: S. cerevisiae mlh1 rad18 strain growth inhibition, stronger effect = higher value. In outline:
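Growth inhibition of the yeast strain was measured after compound exposure and expressed relative to vehicle-treated controls. The strain carries defined defects in DNA damage repair.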

Assay [6] is described as follows: NCI Yeast Anticancer Drug Screen. Data for the bub3 strain (AID 167). The note with it: S. cerevisiae bub3 mutant strain, stronger effect = higher value. In outline:
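Mutant yeast screening strain plus compound; vehicle-treated cultures serve as the 0% inhibition reference.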

Where [7] appears, read: at 5.0 µM (retest, dose inferred, filed as 0.5).
[8] abbreviates: at 50.0 µM (retest, dose inferred, filed as 5.0).

Where “and” joins values, the source holds several entries; their conditions need not be identical. Equal entries are not always repeated. About 79,000 compounds went through this panel and 15% of them were active in at least one assay; those are over-represented in the sample as a whole. More than one record can exist for a structure, and the calls need not agree. Calls of active or inactive are those of the source. Rule as the data show it: active = growth inhibition above about 70%; inactive = the rest.

As to `O=C(c1ccccc1)C(c1ccccc1)C(O)c1ccc([N+](=O)[O-])cc1` (stereo unspecified), the growth inhibition in assay [1] (setting [7]) was 9% (inactive) and 2% (inactive); in assay [1] (setting [8]), 89% (active) and 99% (active); in assay [1] (at 50.0 µM), 96% (active) and 98.2% (active); in assay [2] (setting [7]), 13% (inactive) and -8% (inactive); in assay [2] (setting [8]), 96% (active) and 99% (active); in assay [2] (at 50.0 µM) it was 98.4% (active) and 99.5% (active). Further, the growth inhibition in assay [3] (setting [7]) was 6% (inactive) and -14% (inactive); in assay [3] (setting [8]), 94% (active) and 99% (active); in assay [3] (at 50.0 µM), 97.1% (active) and 98.8% (active); in assay [4] (setting [7]) it was 9% (inactive) and 3% (inactive); in assay [4] (setting [8]), 96% (active) and 99% (active); in assay [4] (at 50.0 µM) it was 94.8% (active) and 99.2% (active). Further, the growth inhibition in assay [5] (setting [7]) is 11% (inactive) and 6% (inactive); in assay [5] (setting [8]) it was 95% (active) and 99% (active); in assay [5] (at 50.0 µM), 96.7% (active) and 99.5% (active).
Turning to `O[Si](c1ccccc1)(c1ccccc1)c1ccccc1.O[Si](c1ccccc1)(c1ccccc1)c1ccccc1.O[Si](c1ccccc1)(c1ccccc1)c1ccccc1.[O]=[V]`, the growth inhibition is 58% (inactive) in assay [1] (setting [7]); 64% (inactive) in assay [1] (setting [8]); 62.1% (inactive) in assay [1] (at 50.0 µM); 37% (inactive) in assay [2] (setting [7]); 50% (inactive) in assay [2] (setting [8]); 67% (inactive) in assay [2] (at 50.0 µM). In addition, the growth inhibition in assay [3] (setting [7]) is 46% (inactive); in assay [3] (setting [8]) it was 58% (inactive); in assay [3] (at 50.0 µM) it was 70.3% (active); in assay [6] (setting [7]) it was 63% (inactive); in assay [6] (setting [8]) it was 62% (inactive); in assay [6] (at 50.0 µM) it was 43.4% (inactive). The growth inhibition was 53% (inactive) in assay [5] (setting [7]), 58% (inactive) in assay [5] (setting [8]) and 72.6% (active) in assay [5] (at 50.0 µM).
As for `Cc1ccc(C23C=CC(c4ccccc4)(C2)C2C(=O)OC(=O)C23)cc1` (stereo unspecified), the growth inhibition is 86% (active) in assay [1] (setting [7]); 96% (active) in assay [1] (setting [8]); 98.5% (active) in assay [1] (at 50.0 µM); 85% (active) in assay [2] (setting [7]); 97% (active) in assay [2] (setting [8]); 98.5% (active) in assay [2] (at 50.0 µM). For the same compound, the growth inhibition in assay [3] (setting [7]) is 81% (active); in assay [3] (setting [8]), 98% (active); in assay [3] (at 50.0 µM), 98.6% (active); in assay [6] (setting [7]) it was 85% (active); in assay [6] (setting [8]), 97% (active); in assay [6] (at 50.0 µM), 98.7% (active). Besides, the values for the growth inhibition in assay [5] (setting [7]), in assay [5] (setting [8]) and in assay [5] (at 50.0 µM) were 79% (active), 97% (active) and 95.8% (active), respectively.
In the case of `CNC(=O)N(C)CN(C)C(=O)NC`, the growth inhibition was 0% (inactive) in assay [1] (setting [7]); 9% (inactive) in assay [1] (setting [8]); 17.1% (inactive) and 17.2% (inactive) in assay [1] (at 50.0 µM); -1% (inactive) in assay [2] (setting [7]); 2% (inactive) in assay [2] (setting [8]); -11.9% (inactive) and 17.7% (inactive) in assay [2] (at 50.0 µM). Further, the growth inhibition in assay [3] (setting [7]) is -3% (inactive); in assay [3] (setting [8]) it was 7% (inactive); in assay [3] (at 50.0 µM), 4% (inactive) and 19.8% (inactive); in assay [6] (setting [7]) it was -5% (inactive); in assay [6] (setting [8]), -8% (inactive); in assay [6] (at 50.0 µM), 2.8% (inactive) and -19.9% (inactive). Further, the growth inhibition in assay [5] (setting [7]) is -5% (inactive); in assay [5] (setting [8]), 7% (inactive); in assay [5] (at 50.0 µM) it was 3.75% (inactive) and 40.1% (inactive).
For the compound `CC12CCCCC1C/C(=N/NC(N)=O)CC2` (stereo unspecified), the growth inhibition was -135% (inactive) in assay [1] (setting [7]); -78% (inactive) in assay [1] (setting [8]); 8.9% (inactive) and 3.8% (inactive) in assay [1] (at 50.0 µM); -52% (inactive) in assay [2] (setting [7]); -45% (inactive) in assay [2] (setting [8]); 13.1% (inactive) and 1.25% (inactive) in assay [2] (at 50.0 µM). Besides, the growth inhibition in assay [3] (setting [7]) was -64% (inactive); in assay [3] (setting [8]) it was -54% (inactive); in assay [3] (at 50.0 µM), -5.85% (inactive) and -9.35% (inactive); in assay [6] (setting [7]), -62% (inactive); in assay [6] (setting [8]), -49% (inactive); in assay [6] (at 50.0 µM), -4.1% (inactive) and -11.3% (inactive). Moreover, the growth inhibition in assay [5] (setting [7]) is -123% (inactive); in assay [5] (setting [8]) it was -99% (inactive); in assay [5] (at 50.0 µM), 14.5% (inactive) and 10.7% (inactive).
With `O=C1C(CN2CCCCC2)CCCC1CN1CCCCC1` (stereo unspecified), the growth inhibition in assay [1] (setting [7]) is 0% (inactive); in assay [1] (setting [8]), 25% (inactive); in assay [1] (at 50.0 µM), 13.3% (inactive) and 4.85% (inactive); in assay [2] (setting [7]), 2% (inactive); in assay [2] (setting [8]) it was 44% (inactive); in assay [2] (at 50.0 µM) it was -11.6% (inactive) and 24.8% (inactive). In addition, the growth inhibition in assay [3] (setting [7]) was 1% (inactive); in assay [3] (setting [8]), 29% (inactive); in assay [3] (at 50.0 µM), 10.4% (inactive) and 31.3% (inactive); in assay [4] (setting [7]) it was -4% (inactive); in assay [4] (setting [8]), 6% (inactive); in assay [4] (at 50.0 µM) it was -46.1% (inactive) and 41.2% (inactive). For the same compound, the growth inhibition in assay [6] (setting [7]) is -4% (inactive); in assay [6] (setting [8]), 20% (inactive); in assay [6] (at 50.0 µM) it was -3.9% (inactive) and 59.3% (inactive); in assay [5] (setting [7]), -1% (inactive); in assay [5] (setting [8]), 29% (inactive); in assay [5] (at 50.0 µM), 3.2% (inactive) and 10.4% (inactive).
Take `CN(C)c1ccc(/C=C/c2sc3ccccc3[n+]2C)cc1`: the growth inhibition is -39% (inactive) and 14% (inactive) in assay [1] (setting [7]); 99% (active) and 98% (active) in assay [1] (setting [8]); 99.2% (active) in assay [1] (at 50.0 µM); -16% (inactive) and 49% (inactive) in assay [2] (setting [7]); 99% (active) in assay [2] (setting [8]); 99.2% (active) and 99.4% (active) in assay [2] (at 50.0 µM). Besides, the growth inhibition in assay [3] (setting [7]) was -2% (inactive) and 16% (inactive); in assay [3] (setting [8]) it was 72% (active) and 99% (active); in assay [3] (at 50.0 µM) it was 99.5% (active) and 99.4% (active); in assay [6] (setting [7]), 12% (inactive) and -4% (inactive); in assay [6] (setting [8]) it was 99% (active); in assay [6] (at 50.0 µM), 99.4% (active) and 99.3% (active). Also, the growth inhibition is 7% (inactive) and 22% (inactive) in assay [5] (setting [7]); 99% (active) in assay [5] (setting [8]); 99.3% (active) and 99.2% (active) in assay [5] (at 50.0 µM).
On to `NC(CCCCNC(=O)c1ccccc1)C(=O)O` (stereo unspecified), for which the growth inhibition was -1% (inactive) in assay [1] (setting [7]); 4% (inactive) in assay [1] (setting [8]); 17.2% (inactive) and -18.6% (inactive) in assay [1] (at 50.0 µM); 3% (inactive) in assay [2] (setting [7]); 2% (inactive) in assay [2] (setting [8]); 5.85% (inactive) and -22.1% (inactive) in assay [2] (at 50.0 µM). Moreover, the growth inhibition in assay [3] (setting [7]) is 0% (inactive); in assay [3] (setting [8]), -3% (inactive); in assay [3] (at 50.0 µM), 0.1% (inactive) and -35.4% (inactive); in assay [4] (setting [7]), 3% (inactive); in assay [4] (setting [8]) it was 4% (inactive); in assay [4] (at 50.0 µM), 91.9% (active) and -28.2% (inactive). Further, the growth inhibition in assay [6] (setting [7]) is 17% (inactive); in assay [6] (setting [8]), -2% (inactive); in assay [6] (at 50.0 µM), -5% (inactive) and -23.4% (inactive); in assay [5] (setting [7]), -3% (inactive); in assay [5] (setting [8]) it was -3% (inactive); in assay [5] (at 50.0 µM), -1.1% (inactive) and -21.9% (inactive).
